Source: PubChem BioAssay (National Center for Advancing Translational Sciences (NCATS))
HCV inhibitor – blocks hepatitis C virus. Potency, µM (highest dose often 41.8 µM), for inactives: at the highest dose activity change, negative = inhibition, hits mostly inhibitors. Huh7.5.1 HCVcc-Cre infection, luciferase reporter, 44 h. AID 651820. 3.4% of 340,000 active; active = well fitted inhibition curve with a large enough effect; inconclusive = small, poorly fitted or top-dose-only effect, or another doubt; inactive = no such curve, though single readings can be large or run the other way; note: potency is the fitted concentration of half-maximal effect; % is set by controls: 0 for no effect and ±100 for the full control effect
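HCVcc-Cre virus at an moi near 0.5 was added right after compound to cells cultured 4 h from seeding (1,000 cells/well). Luciferase activity was determined 44 h later, 15 min after substrate addition at RT.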
MARV entry inh – inhibitors of Marburg virus binding or cell entry; Marburg virus pseudotyped entry inhibition, cell reporter; Potency, µM (doses to about 37.8 µM), inactives show top-dose activity change, negative = inhibition, usual class: inhibitors; 1.8% of 300,000 active; calls by dose curve; tested in HEK293 cells; note: potency is the fitted concentration of half-maximal effect; % is set by controls: 0 for no effect and ±100 for the full control effect
LASV entry inh – blocks Lassa virus binding to or entry into cells. Potency, µM (doses to about 37.9 µM), for inactives: at the top dose activity change, negative = inhibition, most hits filed as inhibitors. Lassa virus pseudotype entry inhibition, cell reporter. 1.2% of 300,000 active. AID 540256; calls by dose curve; tested in HEK293 cells; note: potency is the fitted concentration of half-maximal effect; % is set by controls: 0 for no effect and ±100 for the full control effect; nearly all actives have a fitted effect of over 50% in size
FMDV antiviral – antivirals against foot and mouth disease virus. 1.2% of 410,000 active. Potency, µM (top dose mostly 57.9 µM), inactives show top-dose activity change, negative = inhibition, most hits filed as inhibitors. FMDV antiviral cell-based qHTS. AID 1159524; calls by dose curve; tested in HEK293T cells; note: read-out not given here; potency is the fitted concentration of half-maximal effect; % is set by controls: 0 for no effect and ±100 for the full control effect; nearly all actives have a fitted effect of over 45% in size
HCMV inh – human cytomegalovirus inhibition; HFF cells, HCMV-luciferase reporter, 72 h; stronger effect = lower value; activity change, negative = inhibition, % at 57.5 µM; 4.5% of 410,000 active; in the data active = activity change below about -60%; inconclusive = no clear call, values can overlap the other calls; inactive = above about -39%; note: % is set by controls: 0 for no effect and ±100 for the full control effect
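Cell-based, HFFs, 1000 cells/well, 16 h 37C; cpds in DMSO + HCMV-luc, MOI 1 PFU/cell; 72 h 37C; OneGlo luminescence after 5 min RT; norm. to buffer vs Salinomycin 10uM.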
SARS PLpro yeast – blocks SARS-CoV papain-like protease in a yeast assay; S. cerevisiae expressing SARS-CoV PLpro, growth rescue; Potency, µM (titrated, usually from 32.9 µM), for the others: at the top dose activity, positive = growth rescue, actives largely listed as activators; 0.19% of 330,000 active; calls by dose curve; note: potency is the fitted concentration of half-maximal effect; 0% is about no effect; nearly all actives have a fitted effect of over 55% in size
Active calls of the source: *; ? = inconclusive; . = no result given; + = active, no number; ! = not active in a repeat; [ ] = remark or other dose. Sampled rows, rich in hits. Any-hit rate of the full collection: about 8%.

SMILES	HCV inhibitor	MARV entry inh	LASV entry inh	FMDV antiviral	HCMV inh	SARS PLpro yeast
O=C(c1ccco1)N1CCN(C(=O)N2c3ccccc3Sc3ccccc32)CC1	?	?	?	.	?	-13%
Cc1ccc2nc(COc3ccccc3NC(=O)C(C)(C)C)cc(=O)n2c1	.	.	-1%[46.1 µM]	-20%	24	.
CCOc1ccc(-c2nc(CSCC(=O)NC3CCN(Cc4ccccc4)CC3)c(C)o2)cc1	.	.	.	?	-94*	.
Cc1cccc(C(=O)NC(=S)NNC(=O)c2ccc(Cl)cc2)c1	?	?	?	?	-84*	-41%
COc1cc(OC)cc(C(=O)NNC(=O)c2ccc3ccccc3n2)c1	?	?	?	2%	-75*	1%
Nc1nc(N)c2cc(Sc3cccc(C(F)(F)F)c3)ccc2n1	.	.	.	?	-70*	.
O=S(Cc1ccc(Br)cc1)Cc1nnc(SCc2ccc(Br)cc2)n1-c1ccccc1 (stereo not given)	5µM*	?	?	16µM*	-80*	-65%
Cc1ccc(NC(=O)Cn2c(=O)n(Cc3nc(-c4ccccc4)no3)c(=O)c3cc4c(cc32)OCO4)cc1C	.	.	-23%[46.1 µM]	?	18	.
CCOc1ccccc1N(CC(=O)NCCSc1ccccc1)S(=O)(=O)c1ccccc1	.	.	?	-18%	-12	.
Cc1nn(-c2ccc(Cl)cc2)c2nc(-c3cccnc3)cc(C(F)(F)F)c12	.	-2%[46.1 µM]	-5%[46.1 µM]	-10%	36	.
COC(=O)CN1C(=O)[C@H]2[C@@H](c3ccc(C)o3)N3C(=O)CN(CC4CC4)C(=O)[C@@]3(Cc3ccccc3)[C@H]2C1=O	-10%	.	.	-6%	-93*	-1%
Cc1cccc(C)c1-n1c(=O)c2nc3ccccc3nc2c2ccccc21	.	.	.	.	-96*	.
Cc1ccc(NC(=O)CSc2nc3ccccc3c3nc(CCc4c(C)n[nH]c4C)nn23)cc1F	-2%	?	-27%	-18%	?	5%
O=C(N/N=C/c1cccnc1)c1cccc(NC(=O)c2cccc(Br)c2)c1	-20%	2%[46.1 µM]	6%	3%	8	1%
COc1ccc(CNC(=O)CN(c2ccc(C(C)=O)cc2)S(=O)(=O)c2ccc(C)cc2)cc1OC	0%	?	-26%	7%	0	-10%
COc1ccc(CCNC(=O)c2cc3sccc3n2Cc2ccc(Cl)cc2)cc1OC	.	?	-26%[46.1 µM]	-19%	-37	.
COc1ccc(Nc2c(-c3ccc(F)cc3)nc3nc(C)cc(C)n23)cc1	.	.	.	-7%	-67*	.
CCCCCCN(CCCCCC)C(=O)Cc1c(-c2ccc(F)cc2)[nH]c2ccccc12	?	9.2µM*	9.2µM*	-19%	-5	.
O=C(NNC(=O)c1ccc([N+](=O)[O-])o1)c1ccccc1	?	?	-30%	-14%	-92*	4%
CC(C)c1ccc(C(=O)Nc2cccnc2)cc1	-5%	4µM*	?	-12%	52	-9%
CC[C@@H](C)[C@@H](N)C1=N[C@H](C(=O)N[C@@H](CC(C)C)C(=O)N[C@@H](CCC(=O)O)C(=O)N[C@@H](C(=O)N[C@@H]2CCCCNC(=O)[C@@H](CC(N)=O)NC(=O)[C@@H](CC(=O)O)NC(=O)[C@@H](Cc3cnc[nH]3)NC(=O)[C@@H](Cc3ccccc3)NC(=O)[C@@H]([C@H](C)CC)NC(=O)[C@@H](CCCN)NC2=O)[C@@H](C)CC)CS1	.	.	.	-8%	.	.
COc1ccc(C(=O)Nc2cccc(/C(C)=N/NC(=O)c3ccc([N+](=O)[O-])c(C)c3)c2)cc1OC	2.8µM*	?	?	?	40	3%
CCOc1ccccc1NC(=O)CSc1nc2cc(OC)c(OC)cc2c2nc(CCn3c(C)nc4ccccc43)nn12	.	10%[46.1 µM]	17%[46.1 µM]	-12%	-93*	.
c1ccc2c(c1)c1ccccc1n1c(-c3ccc4c(c3)OCO4)nnc21	?	4%	2%	25µM*	14	6%
CCCOc1c(OC)cccc1C1CC(=O)Nc2cc3c(cc21)OCO3 (stereo not given)	11µM*	?	7.1µM*	?	-19	0%
SMILES	HCV inhibitor	MARV entry inh	LASV entry inh	FMDV antiviral	HCMV inh	SARS PLpro yeast
Cc1cc(=O)oc2cc(OCC(=O)Nc3c(C(C)C)cccc3C(C)C)ccc12	.	.	-5%[46.1 µM]	-11%	-25	.
O=C(COC(=O)c1ccc(O)cc1O)Nc1cc(-c2ccccc2)nn1-c1ccccc1	5%	?	?	-20%	?	2%
CC(C)CON=C1C[C@@H](O)[C@@H](O)[C@@H]2[C@H]3C(=O)N(c4ccc(F)cc4F)C(=O)[C@@H]3CC[C@H]12	.	-10%[14.2 µM]	.	.	.	.
CCOC(=O)Nc1nnc(-c2ccc(OC)cc2)s1	1%	?	-2%	.	25	1%
Cc1ccc(NCC(=O)N/N=C\c2ccc[nH]2)cc1	14µM*	3.2µM*	?	21%	-29	1%
C=CCN=C1NN=C(c2cc(C)n(CCOC)c2C)CS1	-4%	?	?	4.5µM*	-96*	-22%
O=C(Nc1cccc(S(=O)(=O)N2CCCCC2)c1)c1ccc2ncsc2c1	7.9µM*	.	.	-14%	-9	1%
CC(=O)N1N=C(c2cccc([N+](=O)[O-])c2)OC1c1ccc(Cl)cc1Cl (stereo not given)	10µM*	-25%	-20%	?	30	-10%
Cc1cc(Cl)c(S(=O)(=O)Nc2ccon2)cc1OCC(=O)NC1CCCCC1	1%	?	1%	0%	14	0%
Cc1cccc2cc(CN(Cc3ccccc3)C(=S)NCCCN(C)C)c(=O)[nH]c12	?	4µM*	-27%[46.1 µM]	-13%	?	-1%
CC(C)C(=O)c1cc2c(cc1NC(=O)c1ccccc1F)OCCO2	.	.	?	-17%	-6	.
COc1ccc(C(=O)C[n+]2cccc(C)c2C)cc1[N+](=O)[O-]	0%	1%[46.1 µM]	-1%	-6%	40	0%
CCn1c(CSc2nc(C)cc(C)n2)nnc1SCC(=O)Nc1nc(-c2ccccc2)cs1	?	?	21%	-28%	-1	-4%
O=C(Cn1c(=O)n(-c2ccc(Cl)cc2)c(=O)c2oc3ccccc3c21)Nc1ccccc1	.	.	5%[46.1 µM]	13%	-7	.
Cc1ccc2nc(-c3ccc(O)cc3)oc2c1	4%	5.6µM*	?	13µM*	92	-12%
Cc1cccc(N2CCN(Cc3nnc(-c4ccc5c(c4)OCO5)o3)CC2)c1C	.	?	-13%[46.1 µM]	2%	7	.
Nn1cnnc1N/N=C\c1ccc(-c2ccccc2[N+](=O)[O-])o1	-22%	?	14µM*	1%	105	-24%
O=C(Nc1cccc(Cl)c1)c1c(NC(=O)C(F)(F)F)sc2c1CCCC2	.	.	?	?	-105*	.
C=CC[C@@H]1C=C(C(=O)OC)N(C(=O)C(F)(F)F)[C@@H](c2ccccc2Br)[C@@H]1C	.	9%[14.2 µM]	.	.	.	.
Cc1cc2ccccc2n1CCNC(=O)c1ccccc1	16%	?	7.9µM*	?	?	1%
COc1ccccc1C=CC1=CC2(C)CC1(C)C(c1ccccc1OC)CC2=O (stereo not given)	.	-29%[14.2 µM]	.	.	.	.
Cc1ccccc1NS(=O)(=O)c1cc(C(=O)NCCC2=CCCCC2)ccc1C	?	-45%	?	.	?	0%
CN(C)CCCN(C(=O)c1ccc(C(=O)c2ccccc2)cc1)c1nc2c(F)cccc2s1	?	?	?	?	-29	-2%
